In PubChem BioAssay AID1845 (The Scripps Research Institute Molecular Screening Center, 2009):
The whole screen tested about 290,000 compounds, of which about 490 (0.17%) were called active. Rule as the data show it: active = inhibition above about 37%; inactive = the rest. For the sample, actives were picked, then their nearest neighbours and some compounds at random.

assay: compounds displacing fluorescent DNA intercalator, primary screen, artefact control for HCV NS3 helicase inhibitor project, biochemical, FID fluorescence (AID 1845); conditions: DNA fluorescent intercalator displacement, at 7.9 µM, hits give high values;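 also: 0% = vehicle and 100% = reference compound; higher means more ethidium bromide displaced from hairpin DNA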

inhibition, active:
CN1CCN(CCCNC(=O)c2ccc(/C=C3\Oc4ccccc4N(Cc4ccc(Cl)cc4)C3=O)cc2)CC1 40.6%
Oc1c(Cl)cc(Cl)c(Cl)c1Cc1c(O)c(Cl)cc(Cl)c1Cl 42.8%
CC(=O)Nc1ccc(Nc2c3ccccc3nc3ccccc23)cc1 70.8%
O=C1c2ccccc2C(=O)c2c1cccc2N1CCN(CCO)CC1 53.2%
CCN(CC)CCOc1ccc2c(c1)C(=NNC(=O)c1ccccn1)c1cc(OCCN(CC)CC)ccc1-2 98.8%
CCN(CC)CCNC(=O)c1sc2ncn(CC(=O)Nc3ccc(C)c(Cl)c3)c(=O)c2c1C 37%
Cn1ccc(=Nc2ccc(NC(=O)c3ccc(N=c4ccn(C)c5ccc([N+](=O)[O-])cc45)cc3)cc2)cc1 99%
CCOC(=O)c1c(NC(=O)C2CCN(S(=O)(=O)c3ccc(Cl)cc3)CC2)sc2c1CCCC2 43.9%
C#CCOCCOCCOCCNc1nc(N2CCN(C(=O)C(Cc3ccc(O)cc3)n3cc(C(N)CC(C)C)nn3)CC2)nc(N2CCN(C(=O)C(Cc3ccc(O)cc3)n3cc(C(N)C(C)CC)nn3)CC2)n1 (configuration not stated) 46.3%
CCOc1ccc(C(O)Cn2c(=N)n(CCN3CCCCC3)c3ccccc32)cc1 (configuration not stated) 40.9%

inhibition, inactive:
CN(CC(=O)Nc1c(Cl)cccc1Cl)C(=O)CNC(=O)C1CCCCC1 -9.61%
C/C(=N\Nc1cccc(C(=O)O)c1)c1ccc2c(c1)Nc1ccccc1S2 -16.1%
Clc1nc(NC2CCCC2)nc(N2CCOCC2)n1 -6.99%
C/C(=N/OC(=O)c1ccc(Br)cc1)c1ccc(C)cc1 -5.35%
O=C(C1CC(=O)N(c2ccc(F)cc2)C1)N1CCN(c2ccccc2)CC1 (configuration not stated) -24.8%
Cc1cccc(OCC(=O)NCCCNC(=O)c2ccccn2)c1 -16.1%
N#C/C(=C\c1ccc(-c2cccc([N+](=O)[O-])c2)o1)C(=O)NCCN1CCOCC1 6.61%
CCc1ccc(-c2cc(C(=O)NN3CCN(C)CC3)c3ccccc3n2)cc1 16.5%
Cc1cc(-c2nnc(CCC(=O)NC(c3ccccc3)c3ccccc3)o2)no1 -7.1%
NC(=O)C1CC(=O)N(c2ccc(OCC(=O)NCc3ccccc3)cc2)C1 (configuration not stated) -4.26%
Cc1ccc(C(C(=O)NCC2CCCO2)N(C(=O)c2snc(C(N)=O)c2N)c2ccc(C(C)C)cc2)o1 (configuration not stated) -41%
C#CCOCCOCCOCCNc1nc(N2CCN(C(=O)[C@H](C(C)C)n3cc(CCO)nn3)CC2)nc(N2CCN(C(=O)[C@H]([C@@H](C)CC)n3cc(CCCN=C(N)N)nn3)CC2)n1 21.4%
O=C(Nc1ccccc1)c1ccc2c(c1)OCCCO2 -4.42%
O=C(CCN1CCc2ccccc2C(O)(c2ccccc2)C1)c1ccc2c(c1)OCCO2 (configuration not stated) 13.1%
O=C(Cn1ccc2cc(S(=O)(=O)N3CCCC3)ccc21)NCc1ccccc1 -16.4%
CC(=O)NC(CC(=O)Nc1nc(-c2ccccc2)c(C(C)=O)s1)c1ccccc1 (configuration not stated) -16.9%
COc1ccccc1/C=N/Nc1nc(C)c(C(C)=O)s1 -19.2%
Cc1cnc(C)c(N2CCN(C(=O)C3CCC(=O)N(CCc4cccc(F)c4)C3)CC2)n1 (configuration not stated) -38.6%
CN(C)c1nc(Nc2ccc(Cl)c(Cl)c2)nc(N(C)C)n1 -4.12%
Cc1ccc(C2CC(c3cccc(NS(C)(=O)=O)c3)=NN2S(C)(=O)=O)cc1 (configuration not stated) -20.2%
O=C1c2ccccc2C(=O)c2c1cccc2N1CCN(Cc2ccccc2)CC1 8.12%
CCOC(=O)C(NS(=O)(=O)c1ccc(C)cc1)(C(F)(F)F)P(=O)(OCC(C)C)OCC(C)C (configuration not stated) -11.5%
CC(C)c1ccc(Nc2nnc(SCC(=O)c3nnc(-c4ccccc4)o3)s2)cc1 -16.9%
CC(CCc1ccc(O)cc1)NCc1ccc(Cl)cc1Cl (configuration not stated) 12.2%
CC(C)c1nc2cc(C(=O)NC(C)c3cnn(C)c3)ccc2o1 (configuration not stated) -13.1%
COc1cccc(N(CC(=O)NC2CCCC2)C(=O)CCCC(=O)Nc2ccccn2)c1 -30.3%
CN1CCN(NC(=O)Nc2ccc(Br)cc2)CC1 -5.13%
Cc1ccoc1C(=O)Nc1cccc(Oc2ccccc2)c1 -5.38%
CC(C)[C@@H](NC(=O)OC(C)(C)C)C(=O)NCC1CCC(C(=O)N[C@@H](Cc2ccccc2)C(=O)O)CC1 (some centres not stated) -37.5%
COc1ccc2cc(C(=O)C3CCCN(C(=O)c4sc(C)nc4C)C3)ccc2c1 (configuration not stated) -47.1%
CN1CCN(c2ccc(S(=O)(=O)N3CCCCC3)cc2NC(=O)Cc2ccccc2F)CC1 17.4%
COc1ccc(CC(=O)NC2CCSc3ccccc32)cc1OC (configuration not stated) -19.9%
NC(=O)c1cc(S(=O)(=O)NCCCc2ccco2)cs1 -3.13%
CCCCCCc1cc2cc(-c3nnc(-c4cccc(OC)c4)o3)c(=O)oc2cc1O 0.28%
Cc1ccc(Nc2c3c(nc4ccccc24)CCC3)cc1 6.54%
Cn1c(=O)c2ccccc2n(CC(=O)Nc2ccc3c(c2)OCCO3)c1=O -7.1%
O=C(N/N=C/c1ccc(OCC2COCCO2)cc1)c1ccc(Br)cc1 (configuration not stated) -19.9%
CC(C)c1cc(C(=O)N/N=C/C(Br)=C/c2ccccc2)n[nH]1 -26.4%
Cc1cc([N+](=O)[O-])ccc1NC(=O)c1ccc(NC(=O)C(C)C)cc1 -1.34%
CC(=N\NC(=O)c1cc(Br)ccc1O)/C(=N/O)C(=O)Nc1ccccc1 -11.2%
CC1CN(C(=O)CCC(=O)NC2CCN(Cc3ccccc3)CC2)c2ccccc2O1 (configuration not stated) 2.82%
Cc1ccc(-n2c(SCC(=O)NCCC3=CCCCC3)nc3n[nH]c(C)c3c2=N)cc1Cl -27.4%
O=C(Nc1ccc([N+](=O)[O-])cc1)OCCc1ccccn1 5.74%
COc1ccccc1NC(=O)C(C)OC(=O)CC1CCCC1 (configuration not stated) -26.3%
CCN1CCN(c2ccc(S(=O)(=O)N3CCCCC3)cc2NC(=O)Cc2c(Cl)cccc2Cl)CC1 24.2%
CCCCNC(=O)C1(O)c2ccccc2NC(=O)N1c1ccc(Cl)cc1 (configuration not stated) -11.7%
O=C1NC(c2ccc(-c3ccccc3[N+](=O)[O-])o2)C(C(=O)c2ccc(Cl)cc2)C(O)(C(F)(F)F)N1 (configuration not stated) -16.8%
CC(C)C[C@@H](COc1ccccc1)N1CCN(CC(C)C)CCC1=O -13.2%
CSc1ncc(C(=O)Nc2ccc(C)cc2C)c(C)n1 -12.3%
CCN(C(=O)CN1C(=O)/C(=C/c2ccc(F)cc2)SC1=S)C1CCS(=O)(=O)C1 (configuration not stated) -43.9%
COc1ccc(OC)c(C(C)NC(=S)Nc2ccc(S(=O)(=O)Nc3ncccn3)cc2)c1 (configuration not stated) -59.4%
CN1CCN(S(=O)(=O)c2cccc(C(=O)Nc3cccc(S(N)(=O)=O)c3)c2)CC1 12.4%
COc1ccc(NC(=O)CCS(=O)(=O)c2cc3c(cc2Cl)NC(=O)CO3)cc1OC -5.06%
COc1ccccc1NC(=O)CCC(=O)OC(C)C(=O)c1ccccc1 (configuration not stated) -17.2%
COc1ccc(N2CCN(S(=O)(=O)c3cc(Br)cnc3N)CC2)cc1 -2.88%
O=C(CCN1CCCO1)N1CCCC(N2CCN(c3cccc(C(F)(F)F)c3)CC2)C1 (configuration not stated) -34.6%
O=C(NC1CCCCC1)C1CCC(CNS(=O)(=O)c2ccccc2)CC1 (configuration not stated) -36.5%
S=C(Nc1ccc(Cl)cc1Cl)N1CCCC1 0.9%
O=C(c1ccc[nH]c1=S)N1CCN(S(=O)(=O)c2ccc(Br)cc2Cl)CC1 -16.3%
CCC(C(=O)NCCC(C)C)N(Cc1ccccc1Cl)C(=O)c1snc(C(N)=O)c1N (configuration not stated) -29.9%
C#CCOCCOCCOCCNc1nc(N2CCN(C(=O)[C@H](Cc3ccc(O)cc3)n3cc(C(N)CC(C)C)nn3)CC2)nc(N2CCN(C(=O)[C@H](CCC(=O)O)n3cc(C(N)[C@H](C)CC)nn3)CC2)n1 (some centres not stated) 17.7%
CCCNC(=O)c1ccc(N2CCC3(CC2)CC(c2ccc(Cl)cc2)=NO3)c([N+](=O)[O-])c1 -20%
CC(NC(=O)CNC(=O)Cc1cccc2ccccc12)c1ccc(S(N)(=O)=O)cc1 (configuration not stated) -27.1%
Cc1ccc(S(=O)(=O)N(C)C)cc1NC(=O)C1Cc2ccccc2CN1C(=O)c1ccco1 (configuration not stated) -29.3%
Cc1cc(=O)oc2c3c(cc(OCC(=O)NCCC(=O)N[C@@H](C)C(=O)O)c12)OC(C)(C)CC3 -35.5%
CN(CCO)S(=O)(=O)c1ccc2c(c1)C(=O)c1cc(S(=O)(=O)N(C)CCO)ccc1-2 0.99%
CN(C)CCNC(=O)/C(=C/c1cccc([N+](=O)[O-])c1)NC(=O)c1ccccc1 14.4%
Cc1sc2nc(SCCO)n(-c3ccccc3)c(=O)c2c1C -17.8%
Cc1c(Cl)cccc1NC(=O)NCCCN1CCCC1=O -5.46%
CCOC(=O)C1(Cc2ccccc2C)CCCN(C(=O)c2ccc(COC)o2)C1 (configuration not stated) -43.4%
COc1ccc(NC(=O)NNC(=O)COc2cc(C)c(Cl)c(C)c2)c(OC)c1 -28%
COc1ccc(N2CCN(CCNC(=O)Nc3cc(Cl)ccc3Cl)CC2)cc1 21%
